Measurements from PubChem BioAssay (Tox21).
Records with an inconclusive call do not appear. Calls of active or inactive are those of the source. Unless noted, the call rests on the fitted dose curve; in most records, active means well fitted curve in the direction sought with a large enough effect in the repeat runs; inconclusive means weak or mixed curves; inactive means no such curve, though single readings can be large; an effect the other way counts as inactive or inconclusive.

Legend:
[1] = qHTS assay for small molecules that induce genotoxicity in human embryonic kidney cells expressing luciferase-tagged ATAD5 (AID 651632); further: nearly all actives have a fitted effect of over 15% in size; further: potency means the concentration at half of the fitted maximal effect
Procedure, shortened: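 ATAD5-luc HEK293T, 2,000 cells/well; cpd or DMSO pin-transferred; 16 hr, 37C/5% CO2; Amplite 30 min RT; luminescence.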

[2] = qHTS assay for small molecule agonists of the p53 signaling pathway - cell viability (AID 651633; calls by dose curve; further: nearly all actives have a fitted effect of over 30% in size; further: potency means the concentration at half of the fitted maximal effect)
Procedure, shortened: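 p53RE-bla cells were treated with compound for 16 hours at 37 C. Cytotoxicity was then measured as CellTiter-Glo luminescence after 30 min at room temperature.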

[3] = qHTS assay for small molecule disruptors of the mitochondrial membrane potential - cell viability (AID 720634; calls by dose curve;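 further: human HepG2 liver cancer cells; nearly all actives have a fitted effect of over 20% in size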)
Procedure, shortened: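 Cells: HepG2, 2,000/well, attached overnight. Compound 1 hr, 37 C/5% CO2. +m-MPI dye, +CellTiter-Glo 30 min RT. Readout: luminescence (ATP).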

[4] = qHTS assay for small molecule disruptors of the mitochondrial membrane potential (AID 720635); further: potency means the concentration at half of the fitted maximal effect
Procedure, shortened: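 HepG2 cells exposed to compound 1 hr at 37C, then Mito-MPS dye 30 min. Ratio read of aggregate (540/590 nm) versus monomer (490/535 nm) fluorescence.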

[5] = qHTS assay to test for compound auto fluorescence at 590 nm (red) in HepG2 cells (AID 720674)
Procedure, shortened: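 Seeding: 2,000 HepG2 cells/well, MEM/10% FBS, overnight 37 C. Dosing: compound vs DMSO. Incubation: 1 hr, 37 C, 5% CO2. Read: fluorescence 540 ex/590 em, Rose Bengal sodium as red reference.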

[6] = qHTS assay to test for compound auto fluorescence at 535 nm (green) in HepG2 cells (AID 720675)
[7] = qHTS assay to test for compound auto fluorescence at 460 nm (blue) in HEK293 cells (AID 720678)
Procedure, shortened: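 HEK293 cells (2,000/well, medium with 10% dialyzed FBS) attached 4-5 hr, then exposed to compound overnight at 37C, 5% CO2. Blue fluorescence read at 405/460 nm, with triamterene as reference fluorophore.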

[8] = qHTS assay to test for compound auto fluorescence at 535 nm (green) in HEK293 cells (AID 720680)
[9] = qHTS assay to test for compound auto fluorescence at 460 nm (blue) in HEK293 cell free culture (AID 720681)
Procedure, shortened: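 Compounds were added to cell-free DMEM with 10% FBS and fluorescence read directly. The blue channel used 405 nm excitation and 460 nm emission, with triamterene as the reference fluorophore.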

[10] = qHTS assay to test for compound auto fluorescence at 535 nm (green) in HEK293 cell free culture (AID 720682)
Procedure, shortened: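 Using fluorescein as calibrant, autofluorescence was quantified at 485/535 nm in cell-free DMEM containing 10% FBS after pintool addition of compound or vehicle.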

[11] = qHTS assay to test for compound auto fluorescence at 590 nm (red) in HEK293 cell free culture (AID 720683)
Procedure, shortened: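 Cell-free wells of DMEM with 10% FBS received compound, and intrinsic fluorescence was read at excitation/emission 540/590 nm. Values expressed as equivalence to Rose Bengal sodium.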

[12] = qHTS assay to test for compound auto fluorescence at 590 nm (red) in HepG2 cell free culture (AID 720684)
Procedure, shortened: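 Compound was pinned into wells holding MEM with 10% FBS and no cells, and red fluorescence was read at Ex/Em 540/590 nm. Signal is expressed as auto fluorescence equivalency relative to Rose Bengal sodium.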

[13] = qHTS assay to test for compound auto fluorescence at 460 nm (blue) in HepG2 cell free culture (AID 720685)
Procedure, shortened: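 Compound (23 nL) or DMSO pinned into cell-free MEM with 10% FBS; blue fluorescence read at 405/460 nm excitation/emission, expressed as auto-fluorescence equivalency to triamterene.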

[14] = qHTS assay to test for compound auto fluorescence at 535 nm (green) in HepG2 cell free culture (AID 720686)
[15] = qHTS assay to test for compound auto fluorescence at 460 nm (blue) in HepG2 cells (AID 720687)
Procedure, shortened: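 HepG2 cells in MEM with 10% FBS, attached overnight at 37 C, were exposed to compound or DMSO for 1 hr at 37 C, 5% CO2. Blue fluorescence was read at 405/460 nm, with triamterene as reference fluorophore.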

[16] = qHTS assay to test for compound auto fluorescence at 590 nm (red) in HEK293 cells (AID 720679)
Procedure, shortened: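 HEK293 cells (2,000/well, 10% dialyzed FBS) attached 4-5 hr, then dosed with compound or DMSO and incubated overnight at 37C, 5% CO2. Red fluorescence read at 540/590 nm, Rose Bengal sodium as reference fluorophore.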

[17] = qHTS assay for small molecules that induce genotoxicity in human embryonic kidney cells expressing luciferase-tagged ATAD5 - cell viability (AID 651634; calls by dose curve; further: nearly all actives have a fitted effect of over 25% in size)
Procedure, shortened: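 Fluorescence from CellTiter-Fluor, reporting protease activity within live cells, served as the viability read-out. HEK293T cells carrying luciferase-tagged ATAD5 had been treated with compound for 15.5 hr at 37C.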

[18] = target: Glucocorticoid receptor (Homo sapiens) (UniProt P04150); test: qHTS assay to identify small molecule agonists of the glucocorticoid receptor (GR) signaling pathway (AID 720691; active means well fitted activation curve with a large enough effect in the signal ratio in the repeat runs, not every such curve was filed as active; the % refers to the signal ratio); conditions: GR-bla HeLa, beta-lactamase reporter ratio, 18 h; activation: at 62.4 µM (top of the series) unless noted
Procedure, shortened: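 Fluorescence intensity from LiveBLAzer B/G FRET substrate (2 h, room temperature) reports beta-lactamase expression driven by the glucocorticoid response element in GR-bla HeLa cells after 18 h compound exposure at 37 C.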

[19] = target: Glucocorticoid receptor (Homo sapiens) (UniProt P04150); test: qHTS assay to identify small molecule antagonists of the glucocorticoid receptor (GR) signaling pathway (AID 720692; active means well fitted inhibition curve with a large enough effect in the signal ratio in the repeat runs, not every such curve was filed as active; the % refers to the signal ratio)
Procedure, shortened: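 HeLa GR-bla cells; cmpd + dex 5 nM final, 18 h 37 C; LiveBLAzer B/G FRET substrate 2 h RT; fluorescence intensity read. Antagonist mode, qHTS.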
On the % scale 0 is the no-effect control and ±100 the full control effect.

Glucocorticoid receptor (Homo sapiens), sequence (P04150 whole entry, looked up): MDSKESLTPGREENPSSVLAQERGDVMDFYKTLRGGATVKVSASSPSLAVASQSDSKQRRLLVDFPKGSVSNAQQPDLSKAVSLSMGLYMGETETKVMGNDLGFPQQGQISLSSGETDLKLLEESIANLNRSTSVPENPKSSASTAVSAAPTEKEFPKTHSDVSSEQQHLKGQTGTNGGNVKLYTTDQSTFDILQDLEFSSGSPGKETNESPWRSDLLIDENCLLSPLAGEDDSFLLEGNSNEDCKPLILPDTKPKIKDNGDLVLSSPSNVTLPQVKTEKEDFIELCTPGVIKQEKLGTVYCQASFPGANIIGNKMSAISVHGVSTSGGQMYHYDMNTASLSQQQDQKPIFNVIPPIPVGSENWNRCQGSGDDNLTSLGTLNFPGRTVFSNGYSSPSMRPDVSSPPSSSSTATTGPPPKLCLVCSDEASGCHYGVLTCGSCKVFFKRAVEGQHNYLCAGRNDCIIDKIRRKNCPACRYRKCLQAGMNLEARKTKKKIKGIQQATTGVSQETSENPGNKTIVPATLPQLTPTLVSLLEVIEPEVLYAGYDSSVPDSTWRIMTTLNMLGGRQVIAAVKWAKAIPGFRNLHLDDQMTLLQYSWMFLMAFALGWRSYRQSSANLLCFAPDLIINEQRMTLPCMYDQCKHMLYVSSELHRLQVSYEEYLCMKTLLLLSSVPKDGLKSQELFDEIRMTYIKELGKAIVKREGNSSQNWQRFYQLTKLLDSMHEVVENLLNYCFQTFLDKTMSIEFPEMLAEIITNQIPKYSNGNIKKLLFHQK

C=C1C(=C/C=C2\CCC[C@]3(C)[C@@H]([C@H](C)/C=C/[C@@H](O)C4CC4)CC[C@@H]23)C[C@@H](O)C[C@@H]1O
active: Potency [2] 26.6 µM | Potency [4] 22.1 µM
inactive: Potency [1] | Potency [3] | Potency [5] | Potency [6] | outcome [7] | outcome [8] | outcome [9] | outcome [10] | Potency [11] | Potency [12] | outcome [13] | Potency [14] | outcome [15]

CNCCCN1c2ccccc2CCc2ccccc21
inactive: Potency [1] | Potency [2] | Potency [3] | fluorescence, relative to Rose Bengal [5] -0.337% [at 18.6 µM] | fluorescence, % of fluorescein control [6] 0.0155% [at 18.6 µM] | fluorescence, % of triamterene [7] 0.119% [at 18.6 µM] | fluorescence, % of fluorescent control [16] 0.0732% [at 18.6 µM] | fluorescence, % of fluorescein [8] -0.0036% [at 18.6 µM] | fluorescence, % of fluorescent control [9] 0.0048% [at 18.6 µM] | fluorescence, % of Rose Bengal [12] 0.569% [at 18.6 µM] | fluorescence, % of fluorescent control [13] 0.0158% [at 18.6 µM] | fluorescence, % of fluorescein control [14] -0.0226% [at 18.6 µM] | fluorescence, % of fluorescent control [15] 0.0417% [at 18.6 µM]

CC1CCC(=O)C1=O (centres undefined)
inactive: Potency [1] | Potency [17] | Potency [3] | Potency [5] | Potency [6] | outcome [7] | Potency [16] | outcome [8] | outcome [9] | outcome [10] | Potency [12] | outcome [13] | Potency [14] | outcome [15]

NC(=O)C(c1ccccc1)(c1ccccc1)[C@@H]1CCN(CCc2ccc3c(c2)CCO3)C1
inactive: Potency [1] | Potency [17] | Potency [3] | Potency [5] | Potency [6] | outcome [7] | Potency [16] | outcome [9] | outcome [10] | Potency [11] | Potency [12] | outcome [13] | Potency [14] | outcome [15] | Potency [18]

O=C(O)CC(=O)C(=O)O
inactive: Potency [1] | Potency [17] | Potency [3] | Potency [5] | Potency [6] | outcome [7] | outcome [9] | outcome [10] | Potency [12] | outcome [13] | Potency [14] | outcome [15] | Potency [18]

CCOc1ccc(N)c([N+](=O)[O-])c1
inactive: Potency [1] | Potency [2] | Potency [3] | Potency [4] | Potency [5] | Potency [6] | outcome [7] | Potency [16] | outcome [8] | outcome [9] | outcome [10] | Potency [11] | Potency [12] | outcome [13] | Potency [14] | outcome [15]

CN(C)c1ccc(C(c2ccccc2)c2ccc(N(C)C)cc2)cc1
inactive: Potency [1] | Potency [17] | Potency [5] | Potency [6] | outcome [7] | outcome [8] | outcome [9] | outcome [10] | Potency [11] | Potency [12] | outcome [13] | Potency [14] | outcome [15]

c1cc(CCCc2ccncc2)ccn1
inactive: Potency [1] | Potency [17] | Potency [3] | Potency [5] | Potency [6] | outcome [7] | outcome [8] | outcome [9] | Potency [11] | Potency [12] | outcome [13] | Potency [14] | outcome [15] | Potency [18] | Potency [19]

CN1CCC(N(Cc2cccs2)c2ccccc2)CC1
inactive: Potency [1] | Potency [17] | Potency [3] | Potency [5] | Potency [6] | outcome [7] | Potency [16] | outcome [8] | outcome [9] | outcome [10] | Potency [11] | Potency [12] | outcome [13] | Potency [14] | outcome [15] | Potency [18]

COc1cc(C(=O)OCCCN2CCCN(CCCOC(=O)c3cc(OC)c(OC)c(OC)c3)CC2)cc(OC)c1OC
active: Potency [1] 8.41 µM
inactive: Potency [17] | Potency [3] | Potency [5] | Potency [6] | outcome [7] | Potency [16] | outcome [8] | outcome [9] | outcome [10] | Potency [11] | Potency [12] | outcome [13] | Potency [14] | outcome [15] | Potency [18] | Potency [19]

Cn1c(=O)cc(Oc2ccc(F)cc2F)c2cnc(NCC(C)(C)O)nc21
inactive: Potency [1] | Potency [2] | Potency [17] | Potency [5] | Potency [6] | outcome [7] | Potency [16] | outcome [8] | outcome [9] | outcome [10] | Potency [11] | Potency [12] | outcome [13] | Potency [14] | outcome [15] | Potency [18] | Potency [19]

CC(CSC(=O)c1ccccc1)C(=O)N1C[C@@H](Sc2ccccc2)C[C@H]1C(=O)O (some centres undefined)
inactive: Potency [1] | Potency [17] | Potency [3] | Potency [4] | Potency [5] | Potency [6] | Potency [16] | outcome [9] | outcome [10] | Potency [11] | Potency [12] | outcome [13] | Potency [14] | outcome [15]

Cc1[nH]c(C)c(Cl)c(=O)c1Cl
inactive: Potency [1] | Potency [17] | Potency [3] | Potency [5] | Potency [6] | outcome [7] | Potency [16] | outcome [8] | outcome [9] | outcome [10] | Potency [12] | outcome [13] | Potency [14] | outcome [15]

CCCCNc1ccc(C(=O)OCCOCCOCCOCCOCCOCCOCCOCCOCCOC)cc1
inactive: Potency [1] | Potency [17] | Potency [3] | fluorescence, relative to Rose Bengal [5] -0.666% [at 18.6 µM] | fluorescence, % of fluorescein control [6] -0.0335% [at 18.6 µM] | fluorescence, % of triamterene [7] -0.29% [at 18.6 µM] | fluorescence, % of fluorescent control [16] 0.183% [at 18.6 µM] | fluorescence, % of fluorescein [8] -0.0088% [at 18.6 µM] | fluorescence, % of fluorescent control [9] -0.35% [at 18.6 µM] | activity change [10] -0.0595% [at 18.6 µM] | fluorescence, % of fluorescent control [11] -0.482% [at 18.6 µM] | fluorescence, % of Rose Bengal [12] -0.448% [at 18.6 µM] | fluorescence, % of fluorescent control [13] -0.106% [at 18.6 µM] | fluorescence, % of fluorescein control [14] -0.018% [at 18.6 µM] | fluorescence, % of fluorescent control [15] -0.0219% [at 18.6 µM] | Potency [18] | Potency [19]
